Test results reported in PubChem BioAssay (NCI).
The panel holds about 79,000 compounds, 15% with a hit somewhere; the sample as a whole holds those more often. Calls of active or inactive are those of the source. Cut-off read from the data, not from the text of the source: active = growth inhibition above about 70%; inactive = the rest.

Assays:
[1] = NCI Yeast Anticancer Drug Screen. Data for the rad50 strain (AID 155);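 note: 0% = growth of vehicle-only cultures of the same strain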; settings: S. cerevisiae rad50 strain growth inhibition, stronger effect = higher value
Summary of the method: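 Genetically altered yeast (DNA repair pathway); compound treatment; growth inhibition vs vehicle ctrl.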

[2] = NCI Yeast Anticancer Drug Screen. Data for the mec2-1 strain (AID 157); settings: S. cerevisiae mec2-1 strain, stronger effect = higher value
Summary of the method: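 Compounds were applied to mec2-1 yeast cells. Their growth was then compared with that of vehicle-treated cultures to give growth inhibition.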

[3] = NCI Yeast Anticancer Drug Screen. Data for the sgs1 mgt1 strain (AID 161);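 note: 0% = growth of cultures given vehicle only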; settings: S. cerevisiae sgs1 mgt1 strain, stronger effect = higher value
Summary of the method: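 Percent growth inhibition was derived by comparing compound-exposed mutant yeast with vehicle-exposed cultures. The strain carries alterations in DNA damage repair.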

[4] = NCI Yeast Anticancer Drug Screen. Data for the cln2 rad14 strain (AID 165);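 note: 0% = growth equal to vehicle treated cultures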; settings: S. cerevisiae cln2 rad14 strain, stronger effect = higher value
Summary of the method: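 Strain: cln2 rad14 yeast, altered in cell cycle control and DNA damage repair. Read-out: growth inhibition vs vehicle.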

[5] = NCI Yeast Anticancer Drug Screen. Data for the bub3 strain (AID 167); settings: S. cerevisiae bub3 mutant strain, stronger effect = higher value
Summary of the method: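 Yeast carrying a defined mutation is treated with each compound, and growth is compared with that of vehicle-exposed cells to give inhibition.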

[6] = NCI Yeast Anticancer Drug Screen. Data for the mlh1 rad18 strain (AID 175); settings: S. cerevisiae mlh1 rad18 strain growth inhibition, stronger effect = higher value
Summary of the method: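 A repair-deficient yeast strain is exposed to test compound, and growth is scored relative to vehicle-treated controls.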

[7] = at 5.0 µM (retest, dose inferred, filed as 0.5)
[8] = at 50.0 µM (retest, dose inferred, filed as 5.0)

Measured: growth inhibition

Nc1ccccc1Sc1ccc(C(F)(F)F)cc1[N+](=O)[O-]
active: [1]; at 50.0 µM 99.1% | [2]; at 50.0 µM 99% | [3]; at 50.0 µM 99.2% | [4]; at 50.0 µM 94.7% | [5]; at 50.0 µM 98.7%
inactive: [1]; [7] -1% | [1]; [8] 23% | [2]; [7] 2% | [2]; [8] 30% | [3]; [7] 0% | [3]; [8] 23% | [4]; [7] -2% | [4]; [8] 22% | [5]; [7] 6% | [5]; [8] 26%

CCCCC(Oc1cc(C(C)(C)C)c(O)c(C(C)(C)C)c1)C(=O)O (stereo not drawn)
active: [1]; at 50.0 µM 99.1% | [2]; [8] 70% | [2]; at 50.0 µM 99.4% | [3]; [8] 97% | [3]; at 50.0 µM 99.5% | [4]; [8] 95% | [4]; at 50.0 µM 99% | [5]; [8] 97% | [5]; at 50.0 µM 99.2%
inactive: [1]; [7] 21% | [1]; [8] 68% | [2]; [7] 12% | [3]; [7] 35% | [4]; [7] 49% | [5]; [7] 3%

COC1/C=C\C=C(/C)C(=O)NC2=CC(=O)C(N)=C(CC(C)CC(OC)C(O)C(C)C=C(C)C1OC(N)=O)C2=O (stereo not drawn)
active: [1]; [8] 88% | [1]; at 50.0 µM 86.4% | [2]; [8] 91% | [2]; at 50.0 µM 87.7% | [3]; [8] 92% | [3]; at 50.0 µM 88% | [4]; [8] 81% | [4]; at 50.0 µM 76.9% | [5]; [8] 93% | [5]; at 50.0 µM 87.9% | [6]; [8] 89% | [6]; at 50.0 µM 84%
inactive: [1]; [7] -28% | [2]; [7] -23% | [3]; [7] 5% | [4]; [7] -36% | [5]; [7] -16% | [6]; [7] -22%

CCCCOc1ccc(NC(=S)Nc2ccc(OCCN(CC)CC)cc2)cc1
active: [2]; [8] 70% | [3]; at 50.0 µM 83.8% | [4]; at 50.0 µM 80.8% | [5]; at 50.0 µM 71%
inactive: [1]; [7] -4% | [1]; [8] 45% | [1]; at 50.0 µM 63.6% | [2]; [7] 28% | [2]; at 50.0 µM 39.1% | [3]; [7] 21% | [3]; [8] 67% | [4]; [7] 4% | [4]; [8] 35% | [5]; [7] 3% | [5]; [8] 54%

COC([C@@H](OC(=O)c1ccccc1)[C@H](OC(=O)c1ccccc1)C(O)COC(=O)c1ccccc1)n1cc(C)c(=O)[nH]c1=O (stereo partly drawn)
inactive: [1]; [7] -8% | [1]; [8] 26% | [1]; at 50.0 µM 17.1% | [2]; [7] -8% | [2]; [8] 18% | [2]; at 50.0 µM 49.5% | [3]; [7] 4% | [3]; [8] 33% | [3]; at 50.0 µM 65.5% | [4]; [7] 8% | [4]; [8] 57% | [4]; at 50.0 µM 53.5% | [5]; [7] -19% | [5]; [8] 28% | [6]; [7] -3% | [6]; [8] 69% | [6]; at 50.0 µM 67.3%
active: [5]; at 50.0 µM 71.8%

CN(NC(=O)c1cccs1)C1=NCCCN1
inactive: [1]; [7] 43% | [1]; at 50.0 µM -18.2% | [2]; [7] 8% | [2]; [8] 21% | [2]; at 50.0 µM -4.9% | [3]; [7] 65% | [3]; at 50.0 µM -16.9% | [4]; [7] 6% | [4]; [8] 33% | [4]; at 50.0 µM 10.3% | [5]; [7] 18% | [5]; [8] 22% | [5]; at 50.0 µM 4.8% | [6]; [7] 23% | [6]; [8] 55% | [6]; at 50.0 µM -20.7%
active: [1]; [8] 83% | [3]; [8] 76%

COC(=O)c1ccccc1CC(Cc1ccc2c(c1)CCC2)C(=O)OC (stereo not drawn)
inactive: [1]; [7] 20% | [1]; [8] 27% | [1]; at 50.0 µM 35% | [2]; [7] 12% | [2]; [8] 14% | [2]; at 50.0 µM 16.9% | [3]; [7] 10% | [3]; [8] 20% | [3]; at 50.0 µM 29.6% | [4]; [7] 9% | [4]; [8] -2% | [4]; at 50.0 µM 13.7% | [5]; [7] 16% | [5]; [8] 27% | [5]; at 50.0 µM 12.3% | [6]; [7] 16% | [6]; [8] 15% | [6]; at 50.0 µM 4.25%

O=Cc1ccc([N+](=O)[O-])o1
inactive: [1]; [7] 36% | [2]; [7] 7% | [3]; [7] 13% | [4]; [7] -1% | [5]; [7] -3% | [5]; [8] 57%
active: [1]; [8] 98% | [1]; at 50.0 µM 99.6% | [2]; [8] 99% | [2]; at 50.0 µM 99.4% | [3]; [8] 99% | [3]; at 50.0 µM 99.6% | [4]; [8] 85% | [4]; at 50.0 µM 98.6% | [5]; at 50.0 µM 99.8%

CCCCCCCCCCCCCCCCCCOC(=O)Nc1ccc(C)c(NC(=O)OCCCCCCCCCCCCCCCCCC)c1
active: [1]; at 50.0 µM 70.2% | [5]; at 50.0 µM 83.6% | [6]; at 50.0 µM 79.2%
inactive: [1]; [7] -11% | [1]; [8] -18% | [2]; [7] 6% | [2]; [8] -1% | [2]; at 50.0 µM 60.9% | [3]; [7] -6% | [3]; [8] -11% | [3]; at 50.0 µM 59.8% | [4]; [7] 0% | [4]; [8] -19% | [4]; at 50.0 µM 26.4% | [5]; [7] -3% | [5]; [8] -3% | [6]; [7] -11% | [6]; [8] -9%

CNc1ccc(N=O)cc1
inactive: [1]; [7] -1% | [2]; [7] 27% | [3]; [7] 5% | [3]; [8] 57% | [4]; [7] 19% | [5]; [7] 25% | [6]; [7] 19%
active: [1]; [8] 90% | [1]; at 50.0 µM 87.8% | [2]; [8] 99% | [2]; at 50.0 µM 90.8% | [3]; at 50.0 µM 89% | [4]; [8] 81% | [4]; at 50.0 µM 74.7% | [5]; [8] 98% | [5]; at 50.0 µM 89.2% | [6]; [8] 98% | [6]; at 50.0 µM 87.6%
